One assay deals with IFI44L. Briefly: pooled miR-30 sensor sort-seq; sequence = guide strand. The following applies: shRNA.
For the sequence TAATACTTCTTTGTGAACTTGC, the sensor-assay potency score (higher = more potent) was 0.781. On the same count and under the same terms, for TTTATGGACATTCATGACCCGG the value was -1.2; for TTATGGACATTCATGACCCGGC, -0.0543.

For the sequence TAGCATTTTATGGACATTCATG, the sensor-assay potency score (higher = more potent) is -1.18. Same read-out and setting: the result for TTTGTGAACTTGCTTCACTTTT reads -0.819; that for TTGTCTTGAAGAACCTCACTGC, 0.709.

TTCTTTGTGAACTTGCTTCACT had a sensor-assay potency score (higher = more potent) of 0.156. Turning to TTGAAGTGAAAACCATAGGGAA, the sensor-assay potency score (higher = more potent) was -0.486.

On to TATGTCGTCTAGGTTATCCTTA, for which the sensor-assay potency score (higher = more potent) amounted to 0.221.

The sequence TACTTCTTTGTGAACTTGCTTC yielded a sensor-assay potency score (higher = more potent) of 0.0933.

TTTCGATAAACGACACACCAGT: the sensor-assay potency score (higher = more potent) was -0.943.

The next assay concerns the target IFLTD1. The description is as above. Conditions: shRNA.
TAAGTTTCTTTGAATCACCAAA registered a sensor-assay potency score (higher = more potent) of -0.981. Still for that read-out and setting: for TAGACAGATAGTAACCAAGAGG the value was -1.22; for TATAGTTACTCTACTAATCTGA, 0.529; for TTGTTATACAATCAGGACTTGC, -1.51. Still for that read-out and setting: the result for TTGCTCTAAACTTGTCTTGTTC reads -0.614. The same measure, in the same setting: for TTTTCCACTCTGGAACAGCTAC the value was -0.846.

In the case of TTGAGATATCTTTCTTAGGTTG, the sensor-assay potency score (higher = more potent) is -0.851. TAATTTGAGATATCTTTCTTAG showed a sensor-assay potency score (higher = more potent) of -0.577. On to TTGTCCATTCACATTTTGCTGG, for which the sensor-assay potency score (higher = more potent) is -0.587.

On to TTGAATAATACTAACCATCTGC, for which the sensor-assay potency score (higher = more potent) was determined as 0.269. Same read-out and setting: the result for TCTTCTTTTTCTTAGACCCTGA reads -0.319.

The sequence TTGCTTTTCTAGTAGCTGGTTG registered a sensor-assay potency score (higher = more potent) of -0.208.

The next assay addresses IFNA17. The description is as above. The following applies: shRNA.
TTGCTGGTAAAGTTCAGTGGAA yielded a sensor-assay potency score (higher = more potent) of -0.731.

Regarding TTCCAGGTTATTCAGTTGCTGG, the sensor-assay potency score (higher = more potent) was -1.21. In turn, TATTTTTTGCAAGTTTGTTGAA had a sensor-assay potency score (higher = more potent) of -0.556. Still for that read-out and setting: for TCTTCCATCCCAACCTCCTGTA the value was -0.396.

As to TCTGAGGCAGATCACAGCCTAG, the sensor-assay potency score (higher = more potent) is -1.69. The same measure, in the same setting: for TATCACACATGCTTCCAGGTTA the value was 0.103. Take TCTTCTGGAACTGGTTGCCATC: the sensor-assay potency score (higher = more potent) was -1.69. On the same count and under the same terms, for TAGAGAACAGATGGATTTGTAG the value was -0.448; for TTCTCTGTTAGATAAAGAGTGA, -0.598; for TGTATTTCTTCTCTGTTAGATA, -1.15.

The next assay deals with IFT52. Described as above. The following applies: shRNA.
Consider TGAACATGTGACATGAACCAAG, for which the sensor-assay potency score (higher = more potent) was -0.609. On to TTTGGCATCCTGTTGGTCCTTT, for which the sensor-assay potency score (higher = more potent) came to 0.0621. Still for that read-out and setting: the result for TGAATCTTCCAATTACTCCGAA reads 0.152; that for TTAATATTGGTGTCAAATCTGG, -0.514.

Sequence TTTCACATTTAGCTGCTCGTGA gave a sensor-assay potency score (higher = more potent) of 0.557. The same measure, in the same setting: for TAATCCACAGTTTTACTCCATT the value was -1.37.

Take ATATTGATCACTGAACATGTGA: the sensor-assay potency score (higher = more potent) is -0.0473.

Source of the values: the OligoGym collection.
Further: reference of the scale not given here.
